Rows were chosen to be rich in hits. Some 7.9% of all compounds tested hit in one or more screens of this group.
KB-V1 cytotox = KB-V1 MDR subline cytotoxicity. AID 1347076. Potency, µM (highest dose often 46.1 µM), actives largely listed as cytotoxic. 400,000 compounds, 3.4% hits. KB-V1 MDR cells viability, CellTiter-Glo, 72 h; further: on the % scale 0 is the no-effect control and ±100 the full control effect; nearly all actives have a fitted effect of over 60% in size
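Cytotoxicity toward P-gp-expressing KB-V1 cells was determined as loss of CellTiter-Glo luminescence after 72 h at 37 degrees C. Compounds were tested in quantitative HTS format across a concentration range, with curves fitted to normalized data.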
HT1080NT lethal = kills 2HG-producing HT-1080-NT fibrosarcoma cells. 360,000 compounds, 1.6% hits. Potency, µM (top dose mostly 46.1 µM), without a hit: top-dose activity, negative = less viability, actives largely listed as cytotoxic. HT-1080-NT fibrosarcoma viability, CellTiter-Glo ATP luminescence, 48 h;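 further: NT is the 2HG producing partner of a matched IDH1 knockdown line; 0% = DMSO-treated cells and -100% = media-only wells without cells; nearly all actives have a fitted effect of over 55% in size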
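Viability by CellTiter-Glo luminescence after 48 h compound exposure at 37C of HT-1080-NT cells (750/well, RPMI, 5% FBS). % activity scaled between DMSO wells and medium-only wells, then curve-fitted and categorized by curve class.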
KB-3-1 cytotox = kills parental KB-3-1 adenocarcinoma cells; Potency, µM (top dose mostly 46.1 µM), usual class: cytotoxic; KB-3-1 viability, CellTiter-Glo ATP luminescence, 72 h; 400,000 compounds, 1.4% hits; further: on the % scale 0 is the no-effect control and ±100 the full control effect; nearly all actives have a fitted effect of over 60% in size
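Parental KB-3-1 adenocarcinoma cells in phenol-red-free DMEM with 10% FBS were pin-treated with compounds at several concentrations, incubated 72 h at 37 °C, and viability read by CellTiter-Glo luminescence; concentration-effect curves were fitted after normalization.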
SW480 rerep = induces DNA re-replication in SW480 colon adenocarcinoma cells; 340,000 compounds, 1.8% hits; AID 624297; Potency, µM (highest dose often 46.1 µM), without a hit: top-dose re-replication activation, actives largely listed as activators; SW480 DNA re-replication, Hoechst DNA content imaging, 48 h; further: % of control where 0% means no effect; nearly all actives have a fitted effect of over 55% in size
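250 cells/well; 23 nL cpd via pin tool; 48 hr, 37 C, 5% CO2; Hoechst 40 min; imager read of total nuclear intensity, ex 405/em 500-530 nm.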
HT1080 IDH1KD tx = HT-1080 IDH1 knockdown cell toxicity (counter line). HT-1080 IDH1 knockdown viability, ATP luminescence, 48 h. Potency, µM (highest dose often 46.1 µM), for the others: at the top dose activity, negative = toxicity, actives largely listed as cytotoxic. 360,000 compounds, 2% hits;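 further: 0% = DMSO wells and -100% = cell-free medium wells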
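Assay cells: HT-1080 with IDH1 knockdown, 750 per well, RPMI/5% FBS. Exposure: 48 h at 37 °C following 2 h pre-incubation. Read: CellTiter-Glo luminescence; fitted concentration-response, curve class assigned.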
MCF10A rereplic = DNA re-replication induction in MCF 10a cells | AID 624296 | 350,000 compounds, 2.9% hits | Potency, µM (doses to about 46.1 µM), for the others: at the highest dose activity, positive = re-replication, usual class: activators | MCF 10A DNA re-replication, Hoechst nuclear intensity, 48 h; further: % of control where 0% means no effect; nearly all actives have a fitted effect of over 50% in size
Starred values were filed as active, the others as inactive; i = inactive; ? = inconclusive; nt = not tested or not shown; ! = repeats disagree; [ ] = another dose, or the depositor's remark. The call rests on the fitted dose curve; in most records, active means well fitted curve in the direction sought with a large enough effect; inconclusive means small, poorly fitted or top-dose-only effect, or another doubt; inactive means no such curve, though single readings can be large; an effect the other way counts as inactive or inconclusive. Potency means the concentration at half of the fitted maximal effect.

SMILES	KB-V1 cytotox	HT1080NT lethal	KB-3-1 cytotox	SW480 rerep	HT1080 IDH1KD tx	MCF10A rereplic
Cc1cccc(-c2noc(CNC(=O)c3ccoc3C)n2)c1	i	-2%	i	27%	-6%	21µM*
CCCn1c(SCC(=O)NCCc2ccccc2)nnc1-c1ccccn1	?	11%	i	-1%	12%	4%
Cc1onc(-c2ccccc2Cl)c1C(=O)N1CCC(Cc2ccccc2)CC1	i	-11%	?	-13%	18µM*	?
COc1c(C)cc(Br)cc1C(=O)Nc1ccccc1C	i	16%	i	-37%	1%	1.5µM*
O=C(CN1CCOCC1)N1CCOCC1	?	4%	?	0%	19%	-23%
CC(=O)N1CCCC(C)(C(=O)N(C)Cc2cccc3ccccc23)C1 (stereo unspecified)	i	14%	i	nt	1%	nt
Cc1ccc(S(=O)(=O)Nc2ccc(Cl)cn2)cc1	i	3%	i	4%	4%	-1%
CCOC(=O)c1ccc(-c2cccc(-c3cc(=O)oc4cc(OC)cc(OC)c34)c2)cc1	i	1%	i	?	8%	?
COc1ccccc1CNC(=O)CCCCn1c(=O)c2ccccc2n(Cc2ccccc2C)c1=O	i	nt	?	nt	nt	nt
Cc1cccc(Nc2nc(N)nc(CN3CCN(c4ccccc4F)CC3)n2)c1	2.3µM*	?	i	?	-3%	?
CN(C1CCCCC1)S(=O)(=O)c1ccc(=S)[nH]c1	15µM*	8%	i	-9%	9%	2%
Cc1cc(-c2ccccc2)n(-c2ccc(C(=O)N3CCN(c4ncccn4)CC3)cc2)n1	2.9µM*	-4%	?	20%	0%	28%
COc1ccc(CCNC(=O)C2CC(=O)N(c3ccc(C(C)(C)C)cc3)C2)cc1OC (stereo unspecified)	i	-1%	i	-2%	0%	0.58µM*
Cc1cc(C)nc(-n2nc(C)cc2NC(=O)CNC2CCCCC2)n1	i	-8%	i	-3%	-4%	6%
CSC1=NC2(CCN(C(=O)NC3CCCCC3)CC2)N=C1c1ccc(C)cc1	i	nt	i	nt	nt	nt
COc1cccc(CNC(=O)C2CCN(S(=O)(=O)c3ccccc3)CC2)c1	21µM*	15%	i	1%	9%	2%
CN(C)c1ccc(C2CC(c3cccc(NS(C)(=O)=O)c3)=NN2C(=O)c2ccccc2)cc1 (stereo unspecified)	i	-27%	i	7%	-18%	-1%
CN1CCN(C(c2ccccn2)c2cc(Cl)c3cccnc3c2O)CC1 (stereo unspecified)	i	-24%	i	?	?	15%
CCCn1c(SCC(=O)Nc2nnc(-c3ccccc3)s2)nnc1-c1ccccn1	i	17%	i	0%	17%	18µM*
CCn1c(COc2ccc(C)cc2)nnc1SCC(=O)Nc1cc(OC)ccc1OC	?	5%	i	7%	-13%	11%
Cc1c(C(N)=O)sc2ncn(CC(=O)N(C)C3CCCCC3)c(=O)c12	i	-4%	i	-3%	4%	-18%
Cc1ccc(-c2csc3ncnc(NCCN4CCOCC4)c23)cc1	i	-28%	i	17%	-20%	?
CC(C)COc1nc2ccccc2nc1C(C#N)C(=O)NC1CCCCC1 (stereo unspecified)	i	10%	i	2%	8%	5.8µM*
Cc1cc(N/N=C/c2ccc(Cl)cc2Cl)nc(NCc2ccccc2)n1	8.2µM*	-11%	i	?	?	?
CSc1cc(-c2ccccc2)[nH]c(=O)c1C#N	i	-12%	i	15µM*	-11%	-1%
SMILES	KB-V1 cytotox	HT1080NT lethal	KB-3-1 cytotox	SW480 rerep	HT1080 IDH1KD tx	MCF10A rereplic
CCOC(=O)C1(C)Oc2ccccc2C(C(=O)OC)=C1C(=O)OC (stereo unspecified)	i	8%	i	0%	1%	?
CC1CCCN(CC(O)COc2ccc(S(=O)(=O)N3CCCC3)cc2[N+](=O)[O-])C1 (stereo unspecified)	i	-6%	i	7%	-6%	17%
Cc1c(C(=O)Nc2ccc3c(c2)OCCO3)sc2nc(-c3ccccc3)cn12	12µM*	?	?	-1%	?	-1%
Cc1ccc(/C=C2\SC(=O)N(CCC(=O)N3CCN(C)CC3)C2=O)cc1	?	-13%	i	-1%	-10%	13µM*
Cc1nn(Cc2ccccc2Cl)c(C)c1C(=O)NCCN1C(=O)S/C(=C\c2ccccc2)C1=O	?	?	i	-7%	-19%	16µM*
COc1ccc(CCn2c(=N)c(C(=O)NCc3ccco3)cc3c(=O)n4ccccc4nc32)cc1	23µM*	?	i	14%	13µM*	9.2µM*
Cc1cc(C(=O)CCl)c(C)n1CCc1ccccc1	?	13µM*	?	?	?	-8%
Cc1ccc(NC(=O)CSc2nnc(-c3cnccn3)n2Cc2ccco2)cc1	7.3µM*	4%	i	-3%	-2%	11%
C/C(=N\Nc1cccc2cccnc12)c1ccc(N)cc1	i	-11%	i	?	-8%	20%
Cc1cccc(NC(=O)N2CCC(c3nc4ccccc4o3)CC2)c1	18µM*	2%	i	-8%	-6%	-10%
COC(=O)c1cccc(Cn2c(Cl)c(/C=N/Nc3ccccc3C)sc2=O)c1	?	-20%	i	10µM*	1%	26µM*
COc1ccc(-c2nn(-c3ccccc3)cc2/C=C/C(=O)O)cc1[N+](=O)[O-]	i	-13%	?	?	18µM*	?
CC(CC(=O)Nc1ccc2c(c1)c(=O)n(C)n2-c1ccc2ccccc2c1)C(F)(F)F (stereo unspecified)	5.8µM*	?	5.8µM*	nt	?	nt
CC(C)CNS(=O)(=O)c1ccc(S(=O)(=O)N2CCC3(CC2)OCCO3)cc1	15µM*	-4%	i	0.18µM*	0%	-57%
O=C(COC(=O)c1cc([N+](=O)[O-])ccc1N1CCOCC1)NCc1ccccc1	i	-7%	i	nt	-4%	nt
CN(C)C(=O)C#Cc1ccccc1	i	16%	i	-11%	25%	-4%
CC1Oc2ccccc2C=C1/C=N/Nc1ccc(C(=O)O)cc1 (stereo unspecified)	i	?	i	7.3µM*	?	23µM*
